Results from PubChem BioAssay AID588448 (NMMLSC, 2011).

The compounds below were run against Integrin alpha-4 (Homo sapiens) (UniProt P13612) (assay: VLA-4 pocket occupancy via HUTS-21 epitope – U937 cells, powder samples, set 2, SAR follow-up (AID 588448)). Settings: HUTS-21 LIBS mAb binding, flow cytometry; series mostly up to 66.7 µM; inhibition: at the top concentration;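 active = half-maximal concentration under 30 µM, fit with over 36% top-dose inhibition and error below a fifth of it; inactive = the rest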.
Integrin alpha-4 (Homo sapiens), sequence (P13612 whole entry, looked up): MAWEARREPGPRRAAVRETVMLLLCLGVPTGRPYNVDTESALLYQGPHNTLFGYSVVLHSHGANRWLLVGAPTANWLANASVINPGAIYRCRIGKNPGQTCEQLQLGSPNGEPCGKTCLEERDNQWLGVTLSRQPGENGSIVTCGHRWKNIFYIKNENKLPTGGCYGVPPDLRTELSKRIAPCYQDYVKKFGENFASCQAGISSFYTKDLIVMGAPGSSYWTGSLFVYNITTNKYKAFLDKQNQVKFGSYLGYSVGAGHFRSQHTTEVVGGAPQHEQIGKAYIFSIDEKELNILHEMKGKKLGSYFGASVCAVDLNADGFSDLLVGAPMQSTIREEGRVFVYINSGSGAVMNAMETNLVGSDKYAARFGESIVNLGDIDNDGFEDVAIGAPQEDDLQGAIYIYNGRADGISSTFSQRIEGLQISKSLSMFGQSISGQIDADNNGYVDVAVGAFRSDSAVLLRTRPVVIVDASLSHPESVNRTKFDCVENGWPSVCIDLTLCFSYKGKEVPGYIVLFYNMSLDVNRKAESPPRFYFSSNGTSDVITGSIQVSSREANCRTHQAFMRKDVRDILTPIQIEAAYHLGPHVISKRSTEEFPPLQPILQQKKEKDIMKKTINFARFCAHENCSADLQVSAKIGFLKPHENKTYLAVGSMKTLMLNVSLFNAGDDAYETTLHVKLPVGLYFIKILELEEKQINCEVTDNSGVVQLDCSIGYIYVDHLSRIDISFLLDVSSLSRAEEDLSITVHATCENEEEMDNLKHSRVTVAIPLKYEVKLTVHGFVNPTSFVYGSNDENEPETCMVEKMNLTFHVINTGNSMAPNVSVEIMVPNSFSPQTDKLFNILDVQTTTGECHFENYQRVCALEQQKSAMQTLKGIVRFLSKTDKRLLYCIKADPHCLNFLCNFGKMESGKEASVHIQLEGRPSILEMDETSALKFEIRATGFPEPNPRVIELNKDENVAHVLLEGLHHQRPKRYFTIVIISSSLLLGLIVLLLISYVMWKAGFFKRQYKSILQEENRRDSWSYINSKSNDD

inhibition, inactive:
CCOCCn1c(C2CC(=O)N(c3ccccc3)C2)nc2ccccc21 (centres undefined) 12.3
COCCn1c(C2CC(=O)N(c3cccc(C)c3)C2)nc2ccccc21 (centres undefined) -13.7
COCC(=O)N1CCC2(CCCN(CCc3ccccc3)C2=O)C1 (centres undefined) 38
CCOc1ccccc1N1CC(c2nc3ccccc3n2C)CC1=O (centres undefined) 26.1
Cc1nc2ccccc2n1CCc1noc(COc2ccccc2)n1 3.66
COc1ccccc1N1CCN(CC(=O)c2ccc(F)cc2)CC1 -8.2
O=C1C2CC=CCC2C(=O)N1Cc1csc(Cc2ccccc2)n1 (centres undefined) 15.8
Cc1cc(C(=O)N2CCCC2c2nc3ccccc3s2)on1 (centres undefined) 22.9
Cc1oc(-c2cccs2)nc1CN1C(=O)C2CC=CCC2C1=O (centres undefined) 4.95
CN1CC(c2nc3ccccc3n2CCOc2ccccc2)CC1=O (centres undefined) -8.52
Cc1ccc(C)n1-c1ccc(C(=O)N(C)Cc2ccco2)cc1 2.7
COCCn1c(C2CC(=O)N(Cc3ccco3)C2)nc2ccccc21 (centres undefined) 7.51
COCCn1c(C2CC(=O)N(c3ccccc3C)C2)nc2ccccc21 (centres undefined) 10.7
Cc1nc(C)c(C(=O)N2CCCC2c2nc3ccccc3s2)s1 (centres undefined) 5.91
CN(Cc1ccco1)C(=O)c1ccc(-n2cnc3ccccc32)cc1 13
Cc1ccc(-c2nc(CN3C(=O)C4CC=CCC4C3=O)cs2)cc1 (centres undefined) 5.59
CCn1c(C2CC(=O)N(CCc3ccccc3)C2)nc2ccccc21 (centres undefined) 23.5
CCN1CC(c2nc3ccccc3n2CCOc2ccccc2)CC1=O (centres undefined) 14.6
O=C(c1ccc(OCCN2CCCCC2)cc1)c1c(-c2ccc(O)cc2)sc2cc(O)ccc12 -87.7
COc1ccc(-c2nn(Cc3ccccc3)cc2C(=O)N2CCC2)cc1 -0.18
CCn1c(C2CC(=O)N(c3ccccc3OC)C2)nc2ccccc21 (centres undefined) 39.6
Cc1cc(C(=O)N2CCCC2c2ccc3c(c2)OCCO3)sc1C (centres undefined) 5.59
COc1cc(OCc2ccccc2)ccc1CN1CCN(C)CC1 -6.27
COc1ccccc1Cn1c(C2CC(=O)N(C)C2)nc2ccccc21 (centres undefined) 4.63
CSc1ccccc1OCc1cc(C(=O)N2CCCC2)no1 7.51
COc1ccc(C2CCCN2C(=O)c2sccc2C)cc1OC (centres undefined) 6.87
Cn1cc(C(=O)N2CCCC2c2nc3ccccc3s2)cn1 (centres undefined) 7.19
CCN1CC(c2nc3ccccc3n2Cc2ccccc2)CC1=O (centres undefined) 24.2
CC(=O)N(C)Cc1nc2ccccc2n1CCOc1ccc(C)cc1 22.3
